Consider 69 compounds from PubChem BioAssay AID2501 (Southern Research Specialized Biocontainment Screening …, 2010).

Out of some 2,200 compounds screened, about 1,200 (55%) were called active. The limit is not given here; nearly all actives have IC50 up to about 92 µM. The set was probably picked from earlier hits. The list shows a part of the results.

This test in a line: counter assay for TAg ATPase ADP read-out – biochemical, ADP-Hunter, fluorescence, counter-screen (AID 2501).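 Also: purified T antigen ATPase.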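 As to inhibition: 0% = enzyme with vehicle and 100% = reference inhibitor wells; higher means more inhibition.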 To be noted: series mostly up to 100 µM. (In general: The purpose of a counterscreen is to sort out artefacts and off-target activity.)
For the compound `COc1cc(SC)ccc1C(=O)N1CCN(Cc2ccccc2)CC1`, the IC50 entry is “inactive”.

As for `CCCCC/C=C\C/C=C\C/C=C\C/C=C\CCCC(=O)O`, the IC50 result is “inactive”.

For `CCCC(=O)N=c1sc2c(OC)ccc(OC)c2n1C`, the IC50 result was “inactive”.

In the case of `COc1cccc([C@H](O)Cn2cc(-c3ccc(CON=C(C)C)cc3)nn2)c1`, the IC50 entry is “inactive”.

With `O=C(CC1SC(=O)N(c2ccccc2)C1=O)Nc1cccc2ccccc12` (centres undefined), the IC50 entry is “inactive”.

For the compound `CN(C)c1oc(-c2ccccc2[N+](=O)[O-])nc1C#N`, the IC50 result was “inactive”.

For the compound `CC(=O)Nc1cccc(C(=O)OCC(=O)Nc2nnc(-c3ccccc3)o2)c1`, the IC50 entry was “inactive”.

With `C=CCN1CCN(C(=O)c2c(-c3ccccc3)noc2C)CC1`, the IC50 result was “inactive”.

In the case of `CC(NCC(=O)Nc1cc(S(=O)(=O)N2CCCCCC2)ccc1Cl)c1ccccc1` (centres undefined), the IC50 entry was “inactive”.

As to `Nc1ccc2c(c1)-c1ccccc1S(=O)(=O)N2`, the IC50 is 2.89 µM (active).

On to `Oc1ccc(Nc2nc(N3CCCC3)c3ccccc3n2)cc1`, for which the IC50 was 4.06 µM (active).

`Cc1cc(/C=C2\SC(=S)NC2=O)c(C)n1-c1cccc(O)c1`: the IC50 entry was “inactive”.

As to `O=C(CCC1CCCCC1)Nc1ccccc1C(=O)N1CCOCC1`, the IC50 result is “inactive”.

For the compound `Cc1c(Br)c(=O)oc2c(Br)c(O)c(O)cc12`, the IC50 is 25.2 µM (active).

On to `COc1cc(NS(=O)(=O)c2ccc(NC(=S)NC(=O)/C=C/c3ccco3)cc2)ncn1`, for which the IC50 result is “inactive”.

As for `Cc1cc2ccccc2n1CCNC(=O)COc1ccc2ccccc2c1`, the IC50 result is “inactive”.

As to `O=c1oc2cc(O)ccc2s1`, the IC50 was 11.8 µM (active).

As for `O=C(NCc1ccccn1)C1CCN(S(=O)(=O)c2ccccc2)CC1`, the IC50 entry was “inactive”.

For `NS(=O)(=O)c1ccc(N=Nc2c[nH]c(=O)c(O)c2)cc1`, the concentration for half-maximal inhibition (IC50) is 7.75 µM (active).

`CCn1c(/C=C/c2ccc(O)c(O)c2)nc2ccccc2c1=O`: the IC50 is 64.8 µM (active).

Regarding `CCCC(=O)O[C@]1(C(=O)CO)CC[C@H]2[C@@H]3CCC4=CC(=O)CC[C@]4(C)[C@H]3[C@@H](O)C[C@@]21C`, the IC50 result was “inactive”.

As to `CN1C(=O)C2C(c3ccc(N(C)C)cc3)=NN(Cc3ccccc3)C2C1=O` (centres undefined), the IC50 is 9.4 µM (active).

Consider `OC1CN=C2CCCc3c2n(c2ccc(Cl)cc32)C1` (centres undefined), for which the IC50 entry is “inactive”.

Consider `Cc1csc(NC(=O)NC2(C(F)(F)F)Oc3ccccc3O2)n1`, for which the IC50 was 12 µM (active).

For `O=S(=O)(O)c1cccc2cccc(Nc3ccccc3)c12`, the concentration for half-maximal inhibition (IC50) is 19.5 µM (active).

In the case of `N#CC1=C2SCN(Cc3ccccc3)CN2C(=O)CC1c1cccs1` (centres undefined), the IC50 entry was “inactive”.

For the compound `CC1=C(C(=O)OCC(C)C)C(c2cccs2)NC(=S)N1` (centres undefined), the IC50 entry was “inactive”.

With `O=C(CCSc1ccccc1)Nc1ncccn1`, the IC50 entry is “inactive”.

Consider `NC(=O)/C(=C/c1ccco1)C(N)=S`, for which the IC50 entry is “inactive”.

Take `N#CC(C#N)=C1C=CC=CN1/C(=C\c1ccco1)C(=O)c1ccc(Br)cc1`: the IC50 result is “inactive”.

On to `Cc1ccc(C2C(C#N)=C(N)Oc3c2oc(CO)cc3=O)o1` (centres undefined), for which the IC50 result was “inactive”.

As to `Cc1c(C=NCCOCc2ccccc2)cnn1C`, the IC50 entry is “inactive”.

As to `O=C(NCc1ccccc1)c1onc(CSc2ccc(F)cc2)c1C(=O)NCCCN1CCOCC1`, the IC50 result was “inactive”.

As for `COc1cc(NC(=O)COc2ccccc2C)ccc1NC(=O)c1ccco1`, the IC50 entry was “inactive”.

Regarding `O=C(Nc1ccc2c(c1)C(=O)OC2)c1ccc(C(F)(F)F)cc1`, the IC50 result is “inactive”.

Take `O=C1c2c(O)cc(O)cc2O[C@H](c2ccc(O)c(O)c2)[C@H]1O`: the IC50 is 5.9 µM (active).

Turning to `COc1cc(/C=C(\C#N)c2nc3ccccc3n2C)cc(OC)c1O`, the concentration for half-maximal inhibition (IC50) was 6.31 µM (active).

`CCN(C(=O)CN1CCN(c2cccc(Cl)c2)CC1)c1c(N)n(Cc2ccccc2)c(=O)[nH]c1=O`: the IC50 result was “inactive”.

For the compound `C/C(CC(=O)Nc1ccc(N(C)C)cc1)=N\NC(=O)c1ccc([N+](=O)[O-])cc1Cl`, the IC50 is 6.47 µM (active).

Regarding `COc1ccc(N2CSC3=C(C#N)C(c4cccc(OC)c4OC)CC(=O)N3C2)cc1` (centres undefined), the IC50 is 5.84 µM (active).

Consider `COc1cc(/C=N/NC(=O)c2ccncc2)ccc1O`, for which the IC50 is 3.56 µM (active).

Consider `O=C(COc1cccnc1[N+](=O)[O-])c1ccc(Cl)s1`, for which the IC50 is 39.2 µM (active).

Turning to `CO[C@@H]1O[C@@H]2COC(c3ccccc3)O[C@@H]2[C@@H](OC)[C@@H]1O` (some centres undefined), the IC50 result was “inactive”.

For `O=C(NCCO)c1ccc2nc(-c3ccco3)c(-c3ccco3)nc2c1`, the IC50 entry is “inactive”.

With `C=CCn1c(SCC(=O)NCC2CCCO2)nc2scc(-c3ccco3)c2c1=O` (centres undefined), the IC50 entry was “inactive”.

As for `CC(NC(=O)Nc1ccc(O)cc1)(C(F)(F)F)C(F)(F)F`, the IC50 is 6.77 µM (active).

As to `CN1\C(=C/C=C/C=C/C=[N+](C)C)C(C)(C)c2ccccc21`, the IC50 is 12.3 µM (active).

In the case of `COc1ccc(CNC(=S)N/N=C/c2ccc(O)c(OC)c2)cc1`, the IC50 was 7.64 µM (active).

As to `N#Cc1c(-c2ccccc2)nc(SCC(=O)N2c3ccccc3Sc3ccccc32)[nH]c1=O`, the IC50 result was “inactive”.

`O=[N+]([O-])c1ccc(Sc2nc3ccccc3o2)c([N+](=O)[O-])c1`: the IC50 entry was “inactive”.

Regarding `COC/C=C/C1=CC2=CC(=O)C(C)(OC(=O)c3ccco3)C(=O)C2=CO1` (centres undefined), the IC50 was 2.83 µM (active).

As for `Oc1ccc(/C=N/Nc2cc(N3CCOCC3)nc(N3CCOCC3)n2)cc1O`, the IC50 was 4.67 µM (active).

Turning to `O=S(=O)(c1ccc(NC(=S)N2CCN(c3ccc(O)cc3)CC2)cc1)N1CCOCC1`, the IC50 is 4.49 µM (active).

`COc1ccc(/C=N/Nc2nc(N3CCCC3)nc(N3CCCC3)n2)cc1O`: the IC50 was 3.91 µM (active).

For `CC(C)c1ccc(C2CC(=O)N3CN(C)CSC3=C2C#N)cc1` (centres undefined), the IC50 entry is “inactive”.

On to `Cc1cccc(C2c3[nH]c4ccccc4c3CCN2C(=O)c2nn(C)c(=O)c3ccccc23)n1` (centres undefined), for which the IC50 result was “inactive”.

In the case of `CCN(CC)c1ccc(-c2nc3cnccn3c2NC2CCCC2)cc1`, the IC50 was 12.1 µM (active).

On to `CNC(=S)NNC(=O)c1cc(C(C)(C)C)nn1Cc1ccc(F)cc1`, for which the inhibition is 26.2% [at 50 µM] (inactive).

Consider `CCc1cc2c(Nc3ccc(O)cc3)nc(C)nc2s1`, for which the IC50 is 4.69 µM (active).

Consider `CN(C)c1ccc(NS(=O)(=O)c2cc3c4c(c2)CC(=O)N4CCC3)cc1`, for which the IC50 was 1.83 µM (active).

Regarding `C/C(=N/NC(N)=S)c1cc2ccc(O)cc2oc1=O`, the IC50 was 25.3 µM (active).

Turning to `COc1cc(/C=N/NC(=O)c2ccc(Cn3cc([N+](=O)[O-])cn3)o2)cc(Br)c1O`, the IC50 was 8.55 µM (active).

`Nc1c(-c2ccccc2)c(CN2CCOCC2)nn1-c1ccc(F)cc1`: the IC50 entry is “inactive”.

Regarding `COc1cc(-c2nc3cnccn3c2Nc2ccccc2)ccc1O`, the IC50 was 2.57 µM (active).

`CN(C)c1ccc(NC(=O)CN2CCC(N3CCCCC3)CC2)cc1`: the IC50 was 6.64 µM (active).

As to `CCOC(=O)C1CCN(c2nc(N)c3c(N)nc(SCC(=O)O)cc3c2C#N)CC1`, the IC50 entry is “inactive”.

With `CC(=O)CC1OC(=O)C(Br)=C1NCc1ccccc1` (centres undefined), the IC50 entry was “inactive”.

Regarding `Cc1cccc(N2NC(=O)/C(=C/c3ccc(-c4ccc(Cl)c(C(=O)O)c4)o3)C2=O)c1`, the IC50 was 31.9 µM (active).

As for `CC(=O)O[C@H]1C[C@@]2(C)[C@@H](C[C@@H](O)[C@H]3[C@@]4(C)CC[C@@H](O)[C@@H](C)[C@@H]4CC[C@@]32C)/C1=C(\CCC=C(C)C)C(=O)O`, the IC50 entry is “inactive”.

The term IC50 denotes the concentration that gives 50% inhibition. As a reminder, the inhibition is the percentage by which the read-out fell short of the control.
